# Assay results as given in the supplement of paper PMC7156485.
# Several values for one entry are separate records, joined by “and”; a condition that tells them apart may be missing. Equal entries are not always repeated. ± gives the standard deviation of the averaged measurements.
# Tested on: TDF
# Test: cell number relative to DMSO (% of DMSO); higher = more cells (less growth inhibition / toxicity)
# Details: concentration: 10 µM; 24 h
# Summary of the method: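 Six fields per well were imaged at ×10 after the cells were fixed in 3.7% formaldehyde and stained with a rabbit anti-H1.0 antibody, an AlexaFluor 647 secondary and DAPI. The HCC1569 and TDF cells had been plated at 800 per well in 384-well plates (RPMI, 10% FBS) and treated in triplicate with compounds at 10 µM for 24 h at 37 °C. The values are the median of replicates of H1.0 nuclear intensity or cell number, as percent of the plate control. Smoothing for positional effects was applied to HCC1569 data.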
# 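Note: TDF denotes transformed human dermal fibroblasts of mesenchymal origin.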
row,SMILES,cell number
1,CCCCCCCCCCCCCCCCCC(=O)O [Octadecanoic acid],101
2,CN(C)c1cc2c(Nc3ccc4c(cnn4Cc4ccccc4)c3)ncnc2cn1,90.4
3,O=C(O)C=CC(=O)O.c1cnc(N2CCN(Cc3ccc4c(c3)OCO4)CC2)nc1 [Piribedil maleate],116
4,CNCCCC12CCC(c3ccccc31)c1ccccc12.Cl [Maprotiline hydrochloride],102
5,CC(=O)Nc1nnc(S(N)(=O)=O)s1 [Acetazolamide],106
6,O=C(O)c1cccnc1C(=O)O [Quinolinic acid],102
7,C=CC1CN2CCC1CC2C(O)c1ccnc2ccc(OC)cc12.Cl.O.O (stereo not given),99.4 ± 3.1
8,CCC(C)N(C)C(=O)c1cc2ccccc2c(-c2ccccc2Cl)n1 (stereo not given),110
9,CC(C)N(CCC(=O)c1ccc2ccccc2c1)Cc1ccccc1.Cl [JAK3 Inhibitor IV],97
10,CCC(c1ccc(O)cc1)C(CC)c1ccc(O)cc1 (stereo not given) [Hexestrol],102
11,"CC(=O)C(C)=NO [2,3-Butanedione monoxime]",95.2
12,NC(N)=NC(CCC(=O)O)C(=O)O (stereo not drawn) [alpha-Guanidinoglutaric acid],108
13,CCC1(O)CC2CN(CCc3c([nH]c4ccccc34)C(C(=O)OC)(c3cc4c(cc3OC)N(C)C3C(O)(C(=O)OC)C(OC(C)=O)C5(CC)C=CCN6CCC43C65)C2)C1 (stereo not given) [Vinblastine],9.51
14,CCCCCC(O)c1cccc(OCc2ccc3ccccc3n2)c1 (stereo not given),107 and 102
15,"O=C(O)c1ccccc1C(=O)Nc1ccc(-c2ccccc2)cc1 [2-[([1,1'-biphenyl]-4-ylamino)carbonyl]benzoic acid]",99.9
16,COC(=O)Nc1nc2ccc(S(=O)c3ccccc3)cc2[nH]1 (stereo not given) [Oxfendazole],68.2
17,CC(NC(CCc1ccccc1)C(=O)O)C(=O)N1CCCC1C(=O)O (stereo not given) [Enalaprilat],86.2
18,Cc1cnc(C(=O)O)c[n+]1[O-] [Acipimox],108
19,O=C1NC(=O)c2c1c1c3ccccc3[nH]c1c1[nH]c3cc(Br)ccc3c21 [Cdk4 Inhibitor],63.5
20,COc1cc(Br)c(S(=O)(=O)Nc2ccc(Cl)c(O[C@@H]3CCN(C)C3)c2)cc1OC,82.9

row,SMILES,cell number
1,CC1CC2C(C(O)CC3(C)C2CCC3(O)C(=O)CO)C2(C)C=CC(=O)C=C12 (stereo not given) [Methylprednisolone],102
2,CC1CCC2C(C)(CO)C(O)CCC2(C)C12CCC(CO)(CCO)O2 (stereo not given) [Lagochiline],99.8
3,Cc1ccc(S(=O)(=O)NC(=O)NN2CC3CCCC3C2)cc1 (stereo not given) [Gliclazide],106
4,N#CC(=C(N)Sc1ccccc1N)c1cccc(C(O)c2ccncc2)c1 (stereo not given) [MEK Inhibitor I],86.8
5,"Cc1cccc(C(=O)NCN2CCN(c3ccccc3C#N)CC2)c1.O=C(O)C=CC(=O)O [PD 168,077 maleate]",107
6,"OCC1NC(CO)C(O)C1O [(2R,5R)-Bis(hydroxymethyl)-(3R,4R)-dihydroxypyrrolidine]",101
7,COc1ccc(C(=O)NCc2cccnc2)cc1C(=O)NCc1cccnc1 [Picotamide],103 ± 5.2
8,CN(C)CCOC(=O)COc1ccc(Cl)cc1.Cl [Centrophenoxine hydrochloride],98.6
9,O=c1[nH]c(=O)n(C2CC(O)C(CO)O2)cc1F (stereo not given) [Floxuridine],61.1
10,CCCCCCCCCCCCCCCC(O)C(CO)NC(C)=O (stereo not given) [C2 Dihydroceramide],114
11,COC(=O)C1C2CC3c4[nH]c5cc(OC)ccc5c4CCN3CC2CC(OC(=O)c2cc(OC)c(OC)c(OC)c2)C1OC (stereo not given) [Reserpine],86.3
12,CCCCCC(O)C=CC1C=CC(=O)C1CC=CCCCC(=O)O (stereo not given) [Prostaglandin A2],110
13,"O=c1[nH][nH]c2nnc(-c3c(-c4ccccc4)nn4ccccc34)cc12 [ERK Inhibitor II,                   Negative control]",98.8
14,"O=[N+]([O-])c1ccc(S(=O)(=O)NCc2ccccc2)c([N+](=O)[O-])c1 [N-Benzyl-2,4-dinitrobenzenesulfonamide]",58.4
15,Cl.Cl.O=S(=O)(c1cccc2cnccc12)N1CCCNCC1,95
16,"CCN(NO)C1=CC(=O)C(=O)C=C1 [ET-3,4-dephostatin]",97.7
17,O=c1[nH]c(=O)n(C2CCCO2)cc1F (stereo not given) [Ftorafur],102
18,CN(C)CCCC1(c2ccc(F)cc2)OCc2cc(C#N)ccc21 (stereo not given) [Citalopram],114
19,"Cl.Cl.Cl.Ic1ccc(N2CCN(Cc3c[nH]c4ncccc34)CC2)cc1 [L-750,667 trihydrochloride]",101
20,CCN1CCCC1CNC(=O)c1cc(S(=O)(=O)CC)c(N)cc1OC (stereo not given) [Amisulpride],84.5
